High-throughput results (PubChem BioAssay)
This is a sample that favours compounds with a hit; in the whole collection about 0.74% have one here.
GRP78 ERSR act: induces the endoplasmic reticulum stress response in human glioma cells; Potency, µM, without a hit: at the top dose activation, actives largely listed as activators; hit rate 0.02% among 420,000; U87-MG GRP78 promoter luciferase reporter, 16 h; AID 602332; further: potency means the concentration at half of the fitted maximal effect; series mostly up to about 76 µM; % of control where 0% means no effect; nearly all actives have a fitted effect of over 35% in size
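Stably transfected U87-MG glioma cells carrying a GRP78-based luciferase sensor; 16 h compound incubation. Luminescence end-point read 10 min after Bright-Glo addition at room temperature.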
Vif-A3G inh: inhibitors of Vif-APOBEC3G interaction | Q9HC16 | HeLa A3G-eYFP + Vif (tagged APOBEC3G with the HIV-1 protein that degrades it), YFP fluorescence, overnight | Potency, µM (highest dose often 46.1 µM), for inactives: at the highest dose activity, negative = active, hits mostly inhibitors | hit rate 0.076% among 410,000; further: potency means the concentration at half of the fitted maximal effect; on the % scale 0 is the no-effect control and ±100 the full control effect; nearly all actives have a fitted effect of over 60% in size
Target sequence (Q9HC16 whole entry, looked up): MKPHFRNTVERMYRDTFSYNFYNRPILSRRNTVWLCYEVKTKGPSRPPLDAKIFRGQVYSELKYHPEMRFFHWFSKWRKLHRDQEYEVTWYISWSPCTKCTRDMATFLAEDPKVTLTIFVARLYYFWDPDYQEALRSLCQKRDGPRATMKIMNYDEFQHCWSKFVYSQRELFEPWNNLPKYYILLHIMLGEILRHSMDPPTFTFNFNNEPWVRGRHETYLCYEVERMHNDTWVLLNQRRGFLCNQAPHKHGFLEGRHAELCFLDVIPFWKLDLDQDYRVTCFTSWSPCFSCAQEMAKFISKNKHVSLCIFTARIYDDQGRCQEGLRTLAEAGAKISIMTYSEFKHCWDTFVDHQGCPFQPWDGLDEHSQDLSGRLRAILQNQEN
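Read-out is eYFP fluorescence (Ex 488/Em 500-530) from Vif-expressing HeLa A3G-eYFP cells; more signal means A3G escaped Vif-mediated degradation. Cells plated overnight, compound pinned in, incubated overnight at 37 deg C.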
PINK1 expr mod: PINK1 expression modulation; PINK1 immunofluorescence, high-content cytometry, 24 h; Potency, µM (highest dose often 76.6 µM), inactives show at the highest dose activation (PINK1 increase), hits mostly activators; hit rate 0.2% among 410,000; AID 624263; active means well fitted activation curve with a large enough effect; inconclusive means small, poorly fitted or top-dose-only effect; cell line not stated here; further: potency means the concentration at half of the fitted maximal effect; % of control where 0% means no effect; nearly all actives have a fitted effect of over 65% in size
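Stable cell line, 250 cells/well, 12 h attachment; compounds pinned at 5 concentrations, 24 h; CCCP control. Fixed with nuclear dye, primary antibodies 12 h at 10 degrees C, secondary plus cell stain; laser-scanning cytometer read.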
LDHA inh: inhibitors of human lactate dehydrogenase A; activity change, % (values are at about 110 or 230 µM); purified LDHA, NADH/diaphorase-resazurin fluorescence; active compounds read low; hit rate 0.15% among 480,000; P00338; AID 1347041; in the data active means activity change below about -30%; inconclusive means mostly about -25% to -30%;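 further: plate controls were DMSO wells for no effect and wells without enzyme for full effect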
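Human LDH5 (2 nM) was incubated with 0.06 mM NADH and 0.2 mM pyruvate for 5 min at room temperature in Tris pH 7.4. Remaining NADH was coupled through diaphorase/resazurin, and resorufin fluorescence was read at 0 and 20 min.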
pAkt inh: Akt phosphorylation inhibition; Neuro2A IGF-stimulated pAkt S473 HTRF, 20 min; active compounds read low; AID 651550; hit rate 0.32% among 360,000; activity change, % for hits at 50 µM; in the data active means activity change below about -80%; inconclusive means mostly about -51% to -80%; further: on the % scale 0 is the no-effect control and ±100 the full control effect
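Single-point screen (50 µM final compound) in Neuro2A cells stimulated 20 min with 6 nM IGF at 37 deg C. After lysis, Ser473-phosphorylated Akt read by HTRF (ex 330 nm, em 615/665 nm) as the 665/615 ratio.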
Vif-A3F inh: Vif-A3F binding inhibition; HeLa A3F-eYFP + Vif (tagged APOBEC3F with the HIV-1 protein that degrades it), YFP fluorescence increase; Potency, µM (top dose mostly 46.1 µM), without a hit: at the top dose activity, negative = active; hit rate 0.2% among 390,000; AID 602313; further: potency means the concentration at half of the fitted maximal effect; % of control where 0% means no effect; nearly all actives have a fitted effect of over 65% in size
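HeLa cells stably expressing Vif plus C-terminally eYFP-tagged A3F were seeded, incubated overnight at 37 deg C, dosed with compound, incubated overnight again at 37 deg C. Yellow fluorescence (Ex 488/Em 500-530) reported blocked Vif-mediated A3F-eYFP degradation.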
Active calls of the source: *; i = inactive; ? = inconclusive; . = no result shown; [ ] = remark or other dose. Unless noted, the call rests on the fitted dose curve; in most records, active means well fitted curve in the direction sought with a large enough effect; inconclusive means small, poorly fitted or top-dose-only effect, or another doubt; inactive means no such curve, though single readings can be large; an effect the other way counts as inactive or inconclusive.

SMILES	GRP78 ERSR act	Vif-A3G inh	PINK1 expr mod	LDHA inh	pAkt inh	Vif-A3F inh
Cc1ccccc1Nc1nc(-c2cc3ccccc3oc2=O)cs1	.	.	.	-2	.	.
O=S1(=O)C=C(Sc2nc3ccccc3s2)c2ccccc21	-14%	?	-3%	-1	-108%*	-4%
O=C(CN1CCSCC1)N/N=C/c1ccccc1F	1%	-1%	-3%[38.3 µM]	-23	-98%*	1%
O=C(CN1C(=O)CCC1=O)Nc1ccc(Br)cc1	2%	2%	-1%	-1	-103%*	-2%
COc1ccc(C(=O)Nc2ccc(N3CCOCC3)cc2)cc1OC	-2%	-2%	0%[38.3 µM]	13	i	-1%
COc1ccccc1N1CCN(CC(=O)Nc2ccc(CN3CCCCC3)cc2)CC1	-4%	-3%	.	-46*	i	-1%
C=CCNC(=S)Nc1ccc(SC(F)F)cc1	.	.	.	-7	.	.
COCC(C)NS(=O)(=O)c1ccc(C)c(C)c1 (stereo not drawn)	.	.	.	-4	.	.
Cc1ccc(-c2nc(CSCC(=O)NCCCOC(C)C)c(C)o2)cc1	.	.	.	3	.	.
CC(C)(C)c1cc(=O)n2c(C#N)c(C#N)nc2[nH]1	-2%	-5%	1%	-5	-89%*	.
Cc1cccc(CNc2ncc(C(N)=O)cc2Cl)n1	.	.	.	0	.	.
CCN(CC)c1ccc2cc(-c3nc4ccccc4n3C)c(=O)oc2c1	1%	?	?	-1	i	11µM*
COC(=O)c1[nH]c2ccc(C)cc2c1NS(=O)(=O)c1ccc(F)cc1	-3%	1%	2%	-1	-119%*	-1%
Cc1cc(C)cc(C(=O)N(C)C2CCN(CCc3ccccn3)CC2)c1	.	.	.	0	.	.
COc1cc(/C=C2\SC(=S)N(NC(=O)c3cccc(O)c3)C2=O)ccc1O	2%	-15%	8%	3	i	?
CN(C)c1ccc(C=C2SC(=S)NC2=O)cc1	2%	10µM*	3%	-15	i	?
NC(=O)c1ccc(NCC2CCCO2)c([N+](=O)[O-])c1 (stereo not drawn)	-2%	-4%	-1%	3	i	-23%
